Measurements: PubChem BioAssay (NCATS)
Records with an inconclusive call do not appear. The source made the active and inactive calls. Unless noted, calls follow the shape of the dose curve; as a rule, active = well fitted curve in the direction sought with a large enough effect; inconclusive = small, poorly fitted or top-dose-only effect, or another doubt; inactive = no such curve, though single readings can be large; an effect the other way counts as inactive or inconclusive.

Tests used:
[1] = Cell Viability - Jurkat (AID 426;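 active = dose-dependent loss of cell ATP signal giving a full or clear fitted curve, ranked by lower potency value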;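 also: potency is read from the fitted curve at half-maximal effect; cells exposed to compound for 40 hours at 37 °C before ATP read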); conditions: qHTS
Method in brief: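 Cytotoxicity was scored as loss of cellular ATP, measured by luciferase-based luminescence, in Jurkat clone E6-1 cells after 40 h compound treatment; tamoxifen and doxorubicin served as positive controls.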

[2] = Cell Viability - HepG2 (AID 433; calls by dose curve;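 also: potency is read from the fitted curve at half-maximal effect; cells exposed to compound for 40 hours; potency for ATP loss meaning cytotoxicity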); conditions: qHTS
Method in brief: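 Read-out is luciferase-based quantitation of cellular ATP as a measure of viable HepG2 cells after 40 h treatment at 37 °C. Signal decrease is scaled between DMSO-only and 100 uM tamoxifen controls, with AC50 fitted by the Hill equation.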

[3] = Cell Viability - N2a (AID 540); conditions: N2a mouse neuroblastoma cell viability; activity change, negative = cytotoxicity: at 92.2 µM (top of the series);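 also: cells exposed to compound for 40 h at 37 °C; plate controls were DMSO alone for no effect and tamoxifen control for full effect; nearly all actives have a fitted effect of over 45% in size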
Method in brief: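 In this qHTS cytotoxicity screen, ATP-dependent luciferase luminescence reports viable N2a cells after a 40 hr compound exposure in complete culture medium. Potencies are AC50 values from standard Hill equation fits.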

[4] = Cell Viability - HUV-EC-C (AID 542);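 also: cells exposed to compound for 40 hours; % is scaled to controls: 0 for no effect and ±100 for the full control effect; nearly all actives have a fitted effect of over 35% in size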
Method in brief: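 Concentration-dependent ATP loss in HUV-EC-C cells is the measure. Exposure lasts 40 hr at 37 °C; luminescence follows CellTiter-Glo addition, and Hill fits give AC50.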

[5] = Cell Viability - H-4-II-E (AID 543);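 also: cells exposed to compound for 40 hours; % is scaled to controls: 0 for no effect and ±100 for the full control effect; nearly all actives have a fitted effect of over 35% in size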
Method in brief: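 AC50 from Hill-modelled qHTS concentration-response curves. H-4-II-E rat hepatoma cells in complete medium, 40 hr exposure at 37 °C, viability by CellTiter-Glo ATP luminescence.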

[6] = Cell Viability - SH-SY5Y (AID 544);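 also: cells exposed to compound for 40 hours; nearly all actives have a fitted effect of over 55% in size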
Method in brief: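 Quantitative HTS in SH-SY5Y neuroblastoma cells, 40 hr treatment at 37 °C, ATP content by luciferase luminescence; AC50 from Hill fits.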

[7] = Cell Viability - Renal Proximal Tubule (AID 545); conditions: renal proximal tubule cells viability, primary cells of rat origin; at 91.7 µM (top of the series);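 also: cells exposed to compound for 40 hours; nearly all actives have a fitted effect of over 40% in size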
Method in brief: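 Luminescent ATP signal (CellTiter-Glo) served as the viability read-out after 40 hr compound exposure of freshly isolated rat proximal tubule cells at 37 °C. Concentration-dependent ATP loss was fitted with the Hill equation to give AC50.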

[8] = Cell Viability - Mesenchymal (AID 546); conditions: mesenchymal cells viability, qHTS; activity change, negative = cytotoxicity: at 91.7 µM (top of the series);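 also: cells exposed to compound for 40 hours before reading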
Method in brief: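 Human renal mesenchymal cells (glomerulus-derived), 1000 cells/well, 5 hr 37 °C pre-incubation; compound 40 hr, 37 °C; CellTiter-Glo, 20 min RT; luminescence; AC50 via Hill equation.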

[9] = Cellular Toxicity (caspase-3) HepG2 (AID 654);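 also: cells exposed to compound for 16 hours before reading; 0% = DMSO alone and 100% = caspase signal from 100 µM tamoxifen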
Method in brief: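 Concentration-response AC50 values reflect caspase-3/7 induction in HepG2 cells after 16 hours of compound exposure, quantified by luminescence from liberated aminoluciferin and referenced to 100 uM tamoxifen as full stimulation.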

[10] = Cellular Toxicity (caspase-3) Jurkat (AID 655); conditions: Jurkat caspase-3 activation, luminescence, DMSO = 0%, tamoxifen = 100%; at 92.2 µM (top of the series);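 also: cells exposed to compound for 16 h at 37 °C before reading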
Method in brief: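 5000 Jurkat cells/well; compound 16 hr, 37 °C; Caspase-Glo 3/7 added, 20 min RT; luminescence read. Norm: DMSO = 0%, tamoxifen 100 uM = 100%. AC50, Hill model.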

[11] = Cellular Toxicity (caspase-3) HUV-EC-C (AID 656)
Method in brief: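 qHTS; HUV-EC-C, 1000 cells/well; 5 hr settle, 16 hr cmpd, 37°C; Caspase-Glo 3/7, 20 min RT; luminescence. Norm: DMSO = 0%, tamoxifen 100 uM = 100%. Hill-fit AC50.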

[12] = Cellular Toxicity (caspase-3) SHSY5Y (AID 657)
Method in brief: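 qHTS, SH-SY5Y, 1500 cells/well, 5 h pre-incubation 37 °C; compound 16 h 37 °C; Caspase-Glo 3/7 1 h RT; luminescence. Norm.: DMSO = 0, 10 uM staurosporine = 100%. Hill fit → AC50.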

[13] = Cellular Toxicity (caspase-3) BJ (AID 658);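 also: 0% = DMSO basal and 100% = 10 µM staurosporine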
Method in brief: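 qHTS, BJ fibroblasts, 1000 cells/well; 5 hr preincubation, 16 hr compound, 37 °C; Caspase-Glo 3/7 reagent, 1 hr RT; luminescence. DMSO = 0%, 10 uM staurosporine = 100%. Hill-equation AC50.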

[14] = Cellular Toxicity (caspase-3) MRC-5 (AID 659);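 also: 0% = DMSO basal and 100% = 10 µM staurosporine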
Method in brief: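 MRC-5 fibroblasts, 1500/well; 16 h cpd, 37 °C; Caspase-Glo 3/7, 1 h RT; lumi read. Norm: DMSO = 0%, 10 uM staurosporine = 100%. Hill-fit AC50 from qHTS conc-response.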

[15] = Cellular Toxicity (caspase-3) Mesangial (AID 660);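 also: combined caspase 3 and 7 activity read by Caspase-Glo luminescence; cells exposed to compound for 16 h before the caspase read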
Method in brief: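 AC50 values come from Hill-equation fits of caspase 3/7 activation, measured as Caspase-Glo luminescence in human glomerular mesangial cells exposed to compound for 16 h at 37 °C; 100% set by 100 uM tamoxifen.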

[16] = Cellular Toxicity (caspase-3) SK-N-SH (AID 661);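 also: 0% = DMSO basal and 100% = 10 µM staurosporine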
Method in brief: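 Apoptosis readout in SK-N-SH neuroblastoma: Caspase-Glo 3/7 luminescence following 16 hr treatment in complete culture medium. Normalization used DMSO and 10 uM staurosporine controls.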

[17] = Cellular Toxicity (caspase-3) H-4-II-E (AID 663); conditions: Potency: caspase-3 activation;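 also: cells exposed to compound for 16 hr before readout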
Method in brief: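 H-4-II-E rat hepatoma, 1500 cells/well, 5 hr settle at 37 °C; compound 16 hr, 37 °C, complete medium; Caspase-Glo 3/7, 20 min RT; luminescence. DMSO = 0%, 100 uM tamoxifen = 100%; Hill-equation AC50.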

[18] = Cellular Toxicity (caspase-3) Hek293 (AID 664);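 also: cells exposed to compound for 16 h at 37 °C before readout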
Method in brief: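 Apoptosis readout: Caspase-Glo 3/7 signal in human HEK293 cells following 16-hour compound incubation. Responses scaled between DMSO baseline and 100 uM tamoxifen.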

[19] = Cellular Toxicity (caspase-3) N2a (AID 665);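 also: compound exposure lasted 16 h at 37 °C before readout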
Method in brief: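 Concentration-response qHTS: compound-induced caspase-3/7 luminescence in N2a cells (16 h, 37 °C), relative to DMSO and 10 uM staurosporine controls; AC50 obtained using the standard Hill equation.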

[20] = Cellular Toxicity (caspase-3) NIH 3T3 (AID 666);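 also: caspase signal read after 16 h compound exposure; 0% = DMSO basal and 100% = 100 µM tamoxifen stimulation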
Method in brief: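 Activity: caspase-3/7 induction, NIH 3T3 cells, 16 hr treatment at 37°C, luminescent Caspase-Glo detection; AC50 via Hill equation.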

[21] = Cellular Toxicity (caspase-3) Renal Proximal Tubule (AID 667);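 also: cells exposed to compound for 16 hours at 37 °C before detection; 0% = DMSO basal and 100% = 10 µM staurosporine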
Method in brief: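 AC50 derived by standard Hill fit of concentration-response data, normalized between DMSO basal and 10 uM staurosporine as 100% stimulation. Cells: primary rat kidney proximal tubule, 16 h treatment at 37 °C.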

[22] = target: Cytochrome P450 3A4 (Homo sapiens) (UniProt P08684); assay: qHTS Assay for Inhibitors and Substrates of Cytochrome P450 3A4 (AID 884); also: % is scaled to controls: 0 for no effect and ±100 for the full control effect; nearly all actives have a fitted effect of over 50% in size
Method in brief: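 Luminescent readout of luciferin produced by CYP3A4 (20 nM) dealkylation of Luciferin-PPXE, 25 uM (its KM). NADPH-driven reaction ran 60 min at RT after 10 min compound preincubation; data scaled to 57 uM ketoconazole as 100% inhibition.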

[23] = Cell Viability - LYMP2-001 (AID 921);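 also: cells exposed to compound for 24 h at 37 °C; 0% = DMSO only and full inhibition = tetraoctylammonium bromide control wells; nearly all actives have a fitted effect of over 70% in size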
Method in brief: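 Steps: seed 2500 lymphoblastoid cells/well; 5 hr, 37 C; add compound; 24 hr, 37 C; CellTiter-Glo reagent, 30 min room temperature; read luminescence. Concentration-response modeled by Hill equation for AC50.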

[24] = MultiTox-Fluor Cytotoxicity Assay - LYMP1-001 - Dead Cells (AID 946);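 also: 0% = DMSO and 100% = tetraoctylammonium bromide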
Method in brief: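 AC50 from Hill fit of concentration-response; data normalized to DMSO (basal) and 15 uM tetraoctylammonium bromide (100%). LYMP1-001 lymphoblastoid cells, 2500/well, 16 hr compound at 37 C; dead-cell protease fluorescence, Ex/Em 485/520.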

[25] = MultiTox-Fluor Cytotoxicity Assay - LYMP1-001 - Live Cells (AID 947);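 also: 0% = DMSO only and full inhibition = tetraoctylammonium bromide control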

Chain of Cytochrome P450 3A4 (Homo sapiens) (P08684 whole entry, looked up): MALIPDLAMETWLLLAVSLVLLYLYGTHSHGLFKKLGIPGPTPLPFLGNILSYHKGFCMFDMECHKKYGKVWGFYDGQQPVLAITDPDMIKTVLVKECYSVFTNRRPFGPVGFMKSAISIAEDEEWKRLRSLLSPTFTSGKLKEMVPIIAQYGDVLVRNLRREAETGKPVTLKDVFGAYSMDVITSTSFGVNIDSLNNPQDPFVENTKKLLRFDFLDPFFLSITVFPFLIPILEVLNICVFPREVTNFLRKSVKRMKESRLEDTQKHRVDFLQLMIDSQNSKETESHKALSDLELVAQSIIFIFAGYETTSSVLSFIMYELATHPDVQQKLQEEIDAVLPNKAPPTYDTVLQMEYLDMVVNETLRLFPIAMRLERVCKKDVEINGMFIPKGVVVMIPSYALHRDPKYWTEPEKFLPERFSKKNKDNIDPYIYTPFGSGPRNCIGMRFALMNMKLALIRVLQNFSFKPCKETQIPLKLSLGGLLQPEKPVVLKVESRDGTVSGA

C=CCc1ccc(OC)c(OC)c1
inactive: Potency [1] > 92 µM | Potency [2] > 92 µM | activity change, negative = cytotoxicity [3] -13.8% | outcome [4] | Potency [5] | Potency [6] | activity change, negative = cytotoxicity [7] -5.61% | activity change, negative = cytotoxicity [8] -7.19% | outcome [9] | caspase-3 activation [10] -0.00061% | outcome [11] | outcome [12] | outcome [13] | outcome [14] | outcome [15] | outcome [16] | Potency [17] | outcome [18] | outcome [19] | outcome [20] | outcome [21] | Potency [22] | Potency [23] | Potency [24] | Potency [25]
